# Screening results: PubChem BioAssay, The Scripps Research Institute Molecular Screening Center
# HTR5A inv ag: inverse agonist of human HTR5A in OPRM1-OPRD1 counter-screen; actives 0.083% (n = 340,000); HTR5A cell line, luminescence, inverse agonism; P47898; inhibition, % at 9.3 µM; AID 504634; in the data active = inhibition mostly above about 23%, no sharp cut-off; inactive = mostly below about 18%;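 also: 0% = cells with DMSO and 100% = no-cell wells with DMSO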
# Target sequence (P47898 whole entry, looked up): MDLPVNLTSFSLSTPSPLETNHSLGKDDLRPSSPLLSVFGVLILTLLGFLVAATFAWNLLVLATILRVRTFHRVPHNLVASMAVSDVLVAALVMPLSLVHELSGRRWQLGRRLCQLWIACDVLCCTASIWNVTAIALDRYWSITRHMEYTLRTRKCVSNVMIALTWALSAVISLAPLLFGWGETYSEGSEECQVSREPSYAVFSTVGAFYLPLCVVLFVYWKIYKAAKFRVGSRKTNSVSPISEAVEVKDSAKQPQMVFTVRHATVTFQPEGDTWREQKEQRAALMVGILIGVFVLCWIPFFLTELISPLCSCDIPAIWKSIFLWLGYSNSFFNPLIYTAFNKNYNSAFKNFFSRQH
# MOR-DOR ag-1: agonists of human mu-delta opioid receptor heterodimerization | activation, % at 9.3 µM | AID 504326 | cells, OPRM1-OPRD1 heterodimerization, luminescence | P35372+P41143 | actives 0.3% (n = 340,000);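 also: 0% = vehicle-treated cells and 100% = reference agonist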
# HTR5A ag ctr: activates human HTR5A in OPRM1-OPRD1 agonist counter-screen | activation, % at 9.3 µM | P47898 | actives 0.61% (n = 340,000) | HTR5A agonist assay, luminescence, cell-based | AID 504692; in the data active = activation mostly above about 9.5%, no sharp cut-off; inactive = mostly below about 7.6%;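 also: 0% = cells with vehicle only and 100% = reference agonist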
# MOR-DOR inv ag: inverse agonist of human OPRM1-OPRD1 heterodimerization | cell-based MOR-DOR heterodimer luminescence, inverse agonism | inhibition, % at 9.3 µM | actives 0.21% (n = 340,000) | AID 504357; in the data active = inhibition above about 22%, passing the limit was not always enough;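 also: 0% = cells with DMSO and 100% = wells without cells with DMSO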
# MOR-DOR ag-2: promotes OPRM1-OPRD1 heterodimerization in HTR5A counter-screen; shares compounds with HTR5A ag ctr; U2OS counter-screen cells, complementation luminescence, 3 h; activation, % at 9.3 µM; actives 13% (n = 800)
# HTR5A ag confirm: confirmation of human HTR5A agonists; shares compounds with HTR5A ag ctr; HTR5A agonist cell assay, luminescence; activation, % at 9.3 µM; actives 17% (n = 800); in the data active = activation above about 17%;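 also: 0% = cells with vehicle only and 100% = full reference agonist response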
# * = called active by the depositor; . = not tested or not shown. Rows were chosen to be rich in hits. Some 1.1% of all compounds tested hit in one or more screens of this group. Rule as the data show it, unless noted: active = activation above about 18%; inactive = the rest.
SMILES,HTR5A inv ag,MOR-DOR ag-1,HTR5A ag ctr,MOR-DOR inv ag,MOR-DOR ag-2,HTR5A ag confirm
O=C(Nc1ccccc1C(F)(F)F)C1CCCC1,-7,1,2,-3,.,.
COc1ccccc1OCC(O)Cn1c(=N)n(Cc2ccccc2)c2ccccc21 (configuration not stated),18,2,-1,-13,.,.
O=C(NCCCNC(=O)c1cnccn1)c1cccc(F)c1,-10,0,4,0,.,.
O=C(CSc1nc2ccccc2c(=O)[nH]1)c1ccc(O)cc1O,-5,4,16*,-21,1,2
CC(C)c1ccc(-c2nnn(Cc3nc4ccccc4s3)n2)cc1,2,4,21*,-18,3,1
CCN1CCN(c2cc(-c3ccccc3)nc3cc(-c4cccc(F)c4)nn23)CC1,-8,10,14*,-45,11,-3
COc1ccc(S(=O)(=O)N(CC(=O)NCc2ccco2)c2ccccc2OC)cc1,3,-1,17*,8,3,2
CCCOC(=O)C(=O)NNc1ccccc1,-6,0,2,0,.,.
COc1ccc(NC(=O)C2CCCN2S(=O)(=O)c2cccs2)c([N+](=O)[O-])c1 (configuration not stated),-8,2,-2,-12,.,.
CC(NC(=O)c1ccco1)c1nc(-c2ccccc2Cl)no1 (configuration not stated),-1,-1,0,6,.,.
Nc1ncnc2nc(N3CCN(C(=O)c4ccccc4)CC3)[nH]c12,-47,-3,19*,17,0,-1
O=C(CS(=O)(=O)c1ccc(F)cc1)Nc1nnc(-c2ccccc2Cl)o1,-92,-2,34*,11,0,-5
COc1ccc2[nH]c3c(c2c1)CCNC3C1CC=C(C)CC1 (configuration not stated),-51,1,34*,-7,5,51*
CCOc1cc(CNCC2CCCN2CC)cc(Cl)c1OC (configuration not stated),-53,-1,19*,6,1,1
NC(=O)COC(=O)c1ccc(S(=O)(=O)N2CCCCCC2)cc1,3,-3,-1,17,.,.
COCCNC(=O)Cn1nc(-c2ccc(C)cc2)ccc1=O,-5,0,1,0,.,.
Cc1ccc(Cn2c(=N)n(CC(=O)c3ccccc3)c3ccccc32)cc1,-61,9,21*,-63,11,6
COc1ccccc1C(=O)NCC(=O)OCC(=O)c1cccc2ccccc12,22,-1,-8,8,.,.
Cn1c(NC(=O)Cc2cccs2)cc(=O)n(C)c1=O,-53,-2,19*,11,1,0
N/C(Cc1ccc([N+](=O)[O-])cc1)=N\OC(=O)c1ccc([N+](=O)[O-])cc1,-50,2,21*,-9,3,1
Cc1ccc(C(=O)CSc2nc3cccnc3n2C)cc1,-10,-1,4,8,.,.
Cc1ccc(-c2cc(C(=O)Nc3cc(C)ccc3C)[nH]n2)c(O)c1,19,1,4,-9,.,.
CC1CC(C)(C)NC(=S)N1CCC(=O)N1CCc2ccccc2C1 (configuration not stated),-33,2,15*,-7,2,-2
C=CCn1c(SCC(=O)c2ccc(OC)cc2)nnc1-c1cc2cccc(OC)c2o1,-45,6,15*,-24,4,12
CS(=O)(=O)c1ccc(NC(=O)C2CCCN(C(=O)c3ccc(Cl)cc3)C2)cc1 (configuration not stated),-47,-2,19*,6,6,4
O=C1N=C(N2CCCCC2)S/C1=C\c1ccccc1F,-11,-1,3,6,.,.
Cc1ccc(C)c(CNS(=O)(=O)c2c(C)[nH]c(C)c2C(=O)N2CCCCC2)c1,-4,-2,1,12,.,.
O=C(CCC(=O)OCC(=O)c1ccc(Br)cc1)NC1CCCCC1,-11,-3,2,17,.,.
Cc1ccc(-c2cc(C(=O)Nc3ccc(S(=O)(=O)Nc4ncccn4)cc3)c3ccccc3n2)cc1,-9,0,-2,-2,.,.
Cc1sc2ncnc(NCC(O)c3ccc([N+](=O)[O-])cc3)c2c1C (configuration not stated),-6,1,2,-4,.,.
